High-throughput results (PubChem)
Rows were chosen to be rich in hits. Some 18% of all compounds tested hit in one or more screens of this group.
TDP1 inh: qHTS Assay for Inhibitors of Tyrosyl-DNA Phosphodiesterase (TDP1). actives 0.28% (n = 350,000). Tyrosyl-DNA phosphodiesterase 1 (Homo sapiens), Q9NUW8. recombinant TDP1, AlphaScreen DNA substrate cleavage. Potency, µM (doses to about 130 µM), actives largely listed as inhibitors; note: nearly all actives have a fitted effect of over 40% in size
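Signal: AlphaScreen proximity between streptavidin donor and anti-FITC acceptor beads on intact substrate. Reaction: Tdp1 1 nM, substrate 15 nM final, 5 min RT after 15 min compound preincubation.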
Six1-Eya2 inh: qHTS Assay for Inhibitors of the Six1/Eya2 Interaction | actives 0.56% (n = 360,000) | AlphaScreen GST-Six1/His-Eya2 binding, biochemical; hits give low values | activity change, % (concentration not given with the values) | AID 651725, 2012; in the data active = activity change below about -65%; inconclusive = mostly about -30% to -63%
Target sequence (O00167 whole entry, looked up): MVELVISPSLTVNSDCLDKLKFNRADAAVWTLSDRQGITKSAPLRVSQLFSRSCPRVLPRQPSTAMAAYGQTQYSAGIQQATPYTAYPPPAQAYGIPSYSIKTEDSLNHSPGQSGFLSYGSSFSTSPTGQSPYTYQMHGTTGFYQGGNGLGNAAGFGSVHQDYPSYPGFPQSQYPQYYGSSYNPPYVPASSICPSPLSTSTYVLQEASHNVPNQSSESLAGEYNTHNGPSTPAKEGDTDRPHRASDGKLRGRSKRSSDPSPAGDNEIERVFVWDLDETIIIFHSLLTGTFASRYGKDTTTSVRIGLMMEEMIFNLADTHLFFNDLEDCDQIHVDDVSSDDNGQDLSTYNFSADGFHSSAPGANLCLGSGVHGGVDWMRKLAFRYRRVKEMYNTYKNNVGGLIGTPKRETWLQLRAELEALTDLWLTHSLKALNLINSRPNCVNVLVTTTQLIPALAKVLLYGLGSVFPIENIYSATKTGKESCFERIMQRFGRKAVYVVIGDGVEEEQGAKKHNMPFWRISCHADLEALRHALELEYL
Target sequence (Q15475 whole entry, looked up): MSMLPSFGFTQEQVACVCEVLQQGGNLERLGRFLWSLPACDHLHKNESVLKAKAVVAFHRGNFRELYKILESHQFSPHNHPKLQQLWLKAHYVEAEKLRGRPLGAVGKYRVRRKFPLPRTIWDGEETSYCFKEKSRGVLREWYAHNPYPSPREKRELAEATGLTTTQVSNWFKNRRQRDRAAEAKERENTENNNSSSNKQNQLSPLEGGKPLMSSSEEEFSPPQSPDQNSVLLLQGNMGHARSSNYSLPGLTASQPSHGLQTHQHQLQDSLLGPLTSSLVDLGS
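Six1/Eya2 binding was read as AlphaScreen signal after compounds were pinned into GST-Six1 plus His-tagged Eya2 (5X stock 250/500 nM) in pH 8.0 Tris/NaCl/TCEP buffer, beads added, then incubated 1 h, 37 C, dark.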
TDP1 cell noCPT: qHTS for Inhibitors of human tyrosyl-DNA phosphodiesterase 1 (TDP1): qHTS in cells in absence of CPT; DT40 Tdp1-/- hTDP1 cells, no CPT, ATP luminescence, 48 h; Potency, µM (titrated, usually from 46.2 µM), hits mostly inhibitors; actives 15% (n = 420,000); AID 686978, 2013; note: nearly all actives have a fitted effect of over 55% in size
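Seeded 400 DT40-hTDP1 cells/well (vehicle DMSO, no 20 nM CPT); pinned compounds; ≥48 hr at 37 °C; CellTiter-Glo luminescence as viability measure.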
IL1B secr inh: qHTS for Inhibitors of Inflammasome Signaling: IL-1-beta AlphaLISA Primary Screen; THP-1 LPS/ATP IL-1B secretion, AlphaLISA, 16 h; hits give low values; activity change, % at 57.5 µM; actives 4.7% (n = 360,000); in the data active = activity change below about -50%; inconclusive = mostly about -30% to -49%
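Secreted IL-1B measured by AlphaLISA bead assay after 16 h compound exposure of THP-1 cells; compounds (final up to 57.5 uM) added 1 h before LPS (250 ng/mL) and ATP (1.25 mM) stimulation; lower signal means less secretion.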
CtBP-E1A blk: qHTS Assay for Inhibitors of the CtBP/E1A Interaction; CtBP / adenovirus E1A interaction (AlphaScreen); AlphaScreen GST-E1A/His-CtBP binding, 1536-well; hits give low values; activity change, % (test concentration not listed); actives 0.49% (n = 340,000); AID 651724, 2012; in the data active = activity change below about -65%; inconclusive = mostly about -30% to -63%
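In 5 uL wells, 23 nL compound meets equimolar GST-E1A and His-CtBP (5X stock 125 nM each) for 2 h, 37 °C. Beads (5X, 50 ug/mL) then 1 h, 37 °C, dark.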
DT40 TDP1 CPT: qHTS for Inhibitors of human tyrosyl-DNA phosphodiesterase 1 (TDP1): qHTS in cells in presence of CPT; chicken DT40 Tdp1-/-;hTDP1 cells + 20 nM CPT, ATP luminescence, 48 h; Potency, µM (highest dose often 46.2 µM), most hits filed as inhibitors; actives 12% (n = 420,000); AID 686979, 2013; note: nearly all actives have a fitted effect of over 55% in size
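Chicken DT40 Tdp1-/- cells stably complemented with human TDP1 were seeded at 400 cells/well in medium containing 20 nM camptothecin, exposed to pin-transferred compounds, and grown at 37 °C for at least 48 hr. Viability was read as ATP luminescence.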
Numbers stand for hits; - = inactive; ? = inconclusive; . = no result shown. Unless noted, calls come from the whole dose curve; as a rule, active = well fitted curve in the direction sought with a large enough effect; inconclusive = small, poorly fitted or top-dose-only effect, or another doubt; inactive = no such curve, though single readings can be large; an effect the other way counts as inactive or inconclusive.

SMILES | TDP1 inh | Six1-Eya2 inh | TDP1 cell noCPT | IL1B secr inh | CtBP-E1A blk | DT40 TDP1 CPT
CCOc1ccc(/C(=N\O)C(C)NO)cc1 (stereo not drawn) | - | - | - | - | - | -
Cn1c(SCC(=O)c2ccccc2)nnc1C1COc2ccccc2O1 (stereo not drawn) | - | - | ? | - | - | -
COc1ccc(-c2nc3c4ccccc4ccn3c2Cc2cccc(F)c2)cc1OC | . | - | ? | - | - | ?
COc1ccc(NC(=O)c2ccc(C(=O)Nc3ccc(OC)cc3OC)cc2)c(OC)c1 | - | - | - | - | - | -
Cc1cc2nc(-c3ccc(C#N)cc3)c(Cc3ccsc3)n2c(C)c1Br | . | - | 16µM | - | - | 16µM
O=S(=O)(NCc1ccc(Cl)cc1)c1ccc(-c2cnc(C3CC3)o2)cc1 | - | . | ? | . | . | ?
NNC(=O)C(Cc1cnc[nH]1)NC(=O)OCc1ccccc1 (stereo not drawn) | . | - | - | - | . | -
Cc1cccc(NC(=O)CNC(=O)CCc2nc3sc4c(c3c(=O)[nH]2)CCCC4)c1C | ? | - | ? | - | - | -
O=C1N(Cc2ccccc2)c2ccccc2C1(O)c1c[nH]c2ccccc12 (stereo not drawn) | - | . | - | . | . | -
Cc1ccc(NC(=S)N/N=C2\CC3CC=CC23)c(C)c1 (stereo not drawn) | - | - | - | - | - | -
C=C1C(=O)O[C@H]2[C@H]1[C@@H](O)CC(=C)[C@@H]1CC(=O)[C@@H](C)[C@H]21 | . | - | 6.5µM | -92 | - | 5.2µM
Cc1noc(C)c1CSCC(=O)N(C)CC(=O)Nc1ccc(Cl)c(Cl)c1 | - | - | ? | ? | - | ?
C=C1CCN(C(CC(C)C)C(=O)O)S(=O)(=O)c2ccccc21 (stereo not drawn) | - | . | . | . | . | .
COc1cccc(C2C(C#N)=C(N)N(N(C)C)C3=C2C(=O)CCC3)c1 (stereo not drawn) | . | - | - | - | - | -
CC(C)COc1cccc(-c2cc(C(=O)N/N=C/c3ccncc3)c3ccccc3n2)c1 | - | - | ? | - | - | 9.2µM
Cc1c(Cl)ccc2sc(NC(=O)C3CC3)nc12 | . | - | ? | - | - | ?
CCn1c(=O)cc(SCC(=O)Nc2cccc(C)n2)c2ccccc21 | - | - | ? | - | - | ?
Cc1ccc(/C(N)=N/OC(=O)N2c3ccccc3Sc3ccccc32)cc1 | . | ? | 21µM | - | - | ?
COc1ccc2nc3n(c(=O)c2c1)-c1ncccc1C(=O)NC3C (stereo not drawn) | . | - | ? | - | - | -
COCCOC(=O)C1=C(C)OC(N)=C(C#N)C1c1ccc2c(c1)OCO2 (stereo not drawn) | - | - | ? | - | - | ?
O=C(CSc1nc2ccccc2nc1N1CCOCC1)N1CCN(c2ccccc2)CC1 | . | - | 12µM | - | - | 21µM
COC(=O)C1=C(C)N(CCC2=CCCCC2)C(=O)C1 | - | - | ? | ? | - | ?
CCCCNC(=O)C1(C)CCN1Cc1ccc(C#N)cc1 (stereo not drawn) | . | - | - | - | - | -
CCCN(CCC)c1ccc(CC(=O)NC(C)Cc2ccccc2)cc1 (stereo not drawn) | - | - | ? | - | - | -
Cc1ccc(OCCOc2ccc(Br)cc2)c([N+](=O)[O-])n1 | - | - | - | -58.1 | - | -
SMILES | TDP1 inh | Six1-Eya2 inh | TDP1 cell noCPT | IL1B secr inh | CtBP-E1A blk | DT40 TDP1 CPT
CN(C)C(=O)CCC(=O)N1CCCC(C(=O)c2ccc(C(F)(F)F)cc2)C1 (stereo not drawn) | - | - | 26µM | - | - | ?
CCOc1ccc(C2=NC(c3ccncc3)=Nc3ccc(C)cc3N2)cc1OCC | - | . | 18.4µM | . | . | ?
O=C1OCC2=C1C(c1ccc(F)cc1)c1cc3c(cc1N2)OCCO3 (stereo not drawn) | - | - | 0.18µM | - | - | 0.18µM
COc1cccc(NS(=O)(=O)c2ccc3[nH]cc(C(=O)NCCc4ccc(C)cc4)c(=O)c3c2)c1 | . | . | 16µM | . | . | 15µM
COc1cc2cc(C)c3nnc(SCC(=O)Nc4cc(C)on4)n3c2cc1OC | - | - | ? | - | - | -
Cc1cc(C)c(S(=O)(=O)N2CCN=C2c2ccccc2)c(C)c1 | - | - | 16.4µM | - | - | ?
CCOC(=O)C(C(=O)OCC)C(Nc1ccccc1)c1ccccc1 (stereo not drawn) | - | - | - | - | - | -
COc1ccccc1OCc1ccc(C(=O)NN)o1 | - | - | - | - | . | -
Cc1cc(NS(=O)(=O)c2ccc(NC(=O)c3ccc([N+](=O)[O-])s3)cc2)nc(C)n1 | - | - | - | -53.2 | ? | -
Cc1ccc2cc(CCNS(=O)(=O)c3ccc(Cl)cc3)c(=O)[nH]c2c1C | - | - | 23µM | -79 | - | 21µM
O=C(CCN1C(=O)C2C3C=CC(C3)C2C1=O)Nc1nccs1 (stereo not drawn) | - | - | ? | - | - | ?
N#CC(c1cccc(Cl)c1)c1ccc2c(C(F)(F)F)cc(C(F)(F)F)nc2n1 (stereo not drawn) | - | ? | 1.6µM | -105 | ? | 1.5µM
CC(=O)c1csc(COc2cc(Cl)cc(Cl)c2)n1 | . | - | - | - | - | -
CCN1CCN(c2ccc(S(=O)(=O)N3CCCCC3)cc2NC(=O)/C=C/c2cc(OC)ccc2OC)CC1 | - | - | ? | -98 | - | 16µM
O=C(O)c1cccnc1Nc1ccc(Cl)cc1 | - | - | ? | - | - | ?
O=C(COc1ccc(Cl)cc1)Nc1ccc(C(=O)NCc2cccnc2)cc1 | - | - | 9.2µM | - | - | 12µM
Cc1ccc(NC(=O)N2CCN3CCCCC3C2)cc1F (stereo not drawn) | - | . | - | . | . | -
COc1ccc(S(=O)(=O)N2CCOCC2)cc1C(=O)Nc1ccc(N2CCCCCC2)cc1 | . | ? | 18.4µM | - | ? | 18.4µM
OC[C@@H]1CN(Cc2cccc3ccccc23)C[C@H](n2cnc3c(NCc4ccco4)ncnc32)O1 | . | - | 20.6µM | ? | - | 20.6µM
